Measurements: PubChem BioAssay
For some assays here: Measured potencies and affinities stand elsewhere. The source made the active and inactive calls. Unless noted, no rule for the calls is given here.

Key:
[1] = antimalarial activity against Dd2 strain (AID 2302;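 active = growth inhibition above 50% at the single 2 µM test dose, taken to imply half-maximal potency below 2 µM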;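 also: 0% = DMSO untreated growth and 100% = chloroquine plus artemisinin killed control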); settings: P. falciparum Dd2 in RBCs, LDH growth readout, 72 h; at 2 µM; hits give high values
[2] = HepG2 cytotoxicity, primary screen, cytotoxicity control for P. falciparum antimalarial project, cell-based, ATP luminescence (AID 2303;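 active = inhibition above 50%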;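 also: 0% = DMSO wells and 100% = digitonin-killed cells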); settings: HepG2 viability, 24-48 h, at 10 µM, hits give high values
[3] = molecular target: L-lactate dehydrogenase (Plasmodium falciparum (isolate CDC / Honduras)) (UniProt Q27743); assay: PfLDH activity inhibition – cell lysate, 3D7 strain, counter-screen for P. falciparum growth inhibition project (AID 2304);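 also: 0% = vehicle and 100% = reference inhibitor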; settings: P. falciparum 3D7 crude extract, LDH APAD/NBT absorbance; at 2 µM; hits give high values
[4] = inhibition of 3D7 malaria parasite growth – strain 3D7 (AID 2306);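 also: 0% = DMSO wells and 100% = chloroquine plus artemisinin control wells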; settings: P. falciparum 3D7 erythrocytic growth, LDH absorbance, 72 h; at 2 µM; hits give high values
[5] = molecular target: Calcium-dependent protein kinase 1 (Plasmodium falciparum (isolate 3D7)) (UniProt P62344); assay: PfCDPK1 kinase inhibitors, biochemical, TCAMS library (AID 1159585; cut-off not given, nearly all actives have IC50 up to about 0.98 µM;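 also: inhibitors leave more ATP so luminescence rises with inhibition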); settings: recombinant PfCDPK1, Kinase-Glo ATP depletion luminescence
[6] = molecular target: Plasmodium falciparum protein kinase 6 (PK6, PF3D7_1337100) (UniProt Q8IDW1); assay: PfPK6 kinase inhibitors, biochemical, TCAMS library (AID 1159586); settings: recombinant PfPK6, Kinase-Glo ATP depletion luminescence
[7] = molecular target: Protein kinase 7 (PK7), Plasmodium falciparum 3D7 (PF3D7_0213400) (UniProt Q7YTF7); assay: inhibition of Plasmodium PK7 catalytic activity – biochemical, TCAMS antimalarial set, Kinase-Glo luminescence (AID 1159587); settings: recombinant PfPK7, Kinase-Glo ATP depletion luminescence
[8] = molecular target: Calcium-dependent protein kinase 4 (Plasmodium falciparum (isolate 3D7)) (UniProt Q8IBS5); assay: PfCDPK4 kinase inhibitors, biochemical, TCAMS library (AID 1159588; cut-off not given, nearly all actives have IC50 up to about 0.91 µM); settings: recombinant PfCDPK4, Kinase-Glo ATP depletion luminescence
Calcium-dependent protein kinase 4 (Plasmodium falciparum (isolate 3D7)), sequence (Q8IBS5 whole entry, looked up): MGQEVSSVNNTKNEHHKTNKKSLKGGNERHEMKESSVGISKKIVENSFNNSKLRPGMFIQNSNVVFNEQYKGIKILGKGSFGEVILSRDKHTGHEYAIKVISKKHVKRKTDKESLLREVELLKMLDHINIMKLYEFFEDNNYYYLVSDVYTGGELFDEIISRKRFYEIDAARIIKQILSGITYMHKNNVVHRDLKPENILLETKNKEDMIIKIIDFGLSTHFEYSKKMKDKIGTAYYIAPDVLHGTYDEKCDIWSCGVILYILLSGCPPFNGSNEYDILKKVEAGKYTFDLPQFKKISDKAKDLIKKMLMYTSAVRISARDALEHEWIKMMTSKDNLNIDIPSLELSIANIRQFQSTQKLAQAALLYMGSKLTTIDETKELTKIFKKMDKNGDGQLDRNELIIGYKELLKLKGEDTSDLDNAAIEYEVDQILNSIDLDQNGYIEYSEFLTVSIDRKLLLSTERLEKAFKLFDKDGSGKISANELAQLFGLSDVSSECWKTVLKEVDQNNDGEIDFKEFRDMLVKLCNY

Plasmodium falciparum protein kinase 6 (PK6, PF3D7_1337100), sequence (Q8IDW1 1-305): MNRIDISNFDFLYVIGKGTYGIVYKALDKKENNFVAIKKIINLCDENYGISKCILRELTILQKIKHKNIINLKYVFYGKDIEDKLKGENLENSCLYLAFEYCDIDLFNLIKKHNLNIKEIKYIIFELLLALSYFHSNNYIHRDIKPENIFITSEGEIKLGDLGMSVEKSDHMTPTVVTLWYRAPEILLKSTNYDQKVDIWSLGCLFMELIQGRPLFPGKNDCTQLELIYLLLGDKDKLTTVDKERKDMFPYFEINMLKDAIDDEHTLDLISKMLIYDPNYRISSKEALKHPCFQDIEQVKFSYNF
L-lactate dehydrogenase (Plasmodium falciparum (isolate CDC / Honduras)), sequence (Q27743 whole entry, looked up): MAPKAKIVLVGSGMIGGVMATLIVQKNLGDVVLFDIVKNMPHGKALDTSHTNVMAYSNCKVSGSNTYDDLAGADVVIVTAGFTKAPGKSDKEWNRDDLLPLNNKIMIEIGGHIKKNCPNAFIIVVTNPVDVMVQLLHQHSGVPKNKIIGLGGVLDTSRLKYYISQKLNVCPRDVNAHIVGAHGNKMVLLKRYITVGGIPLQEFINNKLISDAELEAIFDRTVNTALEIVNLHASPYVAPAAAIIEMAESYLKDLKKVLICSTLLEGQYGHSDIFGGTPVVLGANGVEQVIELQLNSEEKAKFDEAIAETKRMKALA
Calcium-dependent protein kinase 1 (Plasmodium falciparum (isolate 3D7)), sequence (P62344 whole entry, looked up): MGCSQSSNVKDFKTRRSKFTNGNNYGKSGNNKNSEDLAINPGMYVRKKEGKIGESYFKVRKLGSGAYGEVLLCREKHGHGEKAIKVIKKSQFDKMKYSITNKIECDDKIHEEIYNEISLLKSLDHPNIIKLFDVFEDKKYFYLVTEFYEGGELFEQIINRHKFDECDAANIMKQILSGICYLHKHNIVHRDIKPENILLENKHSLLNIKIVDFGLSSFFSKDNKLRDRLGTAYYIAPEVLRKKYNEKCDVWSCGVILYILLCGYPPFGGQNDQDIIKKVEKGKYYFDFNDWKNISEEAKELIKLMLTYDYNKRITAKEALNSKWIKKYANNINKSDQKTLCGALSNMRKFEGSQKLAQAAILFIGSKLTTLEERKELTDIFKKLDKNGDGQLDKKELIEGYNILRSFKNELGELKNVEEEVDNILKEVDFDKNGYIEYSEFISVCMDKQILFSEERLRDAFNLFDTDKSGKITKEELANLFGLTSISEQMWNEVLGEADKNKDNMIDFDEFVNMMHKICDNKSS
Protein kinase 7 (PK7), Plasmodium falciparum 3D7 (PF3D7_0213400), sequence (Q7YTF7 1-343): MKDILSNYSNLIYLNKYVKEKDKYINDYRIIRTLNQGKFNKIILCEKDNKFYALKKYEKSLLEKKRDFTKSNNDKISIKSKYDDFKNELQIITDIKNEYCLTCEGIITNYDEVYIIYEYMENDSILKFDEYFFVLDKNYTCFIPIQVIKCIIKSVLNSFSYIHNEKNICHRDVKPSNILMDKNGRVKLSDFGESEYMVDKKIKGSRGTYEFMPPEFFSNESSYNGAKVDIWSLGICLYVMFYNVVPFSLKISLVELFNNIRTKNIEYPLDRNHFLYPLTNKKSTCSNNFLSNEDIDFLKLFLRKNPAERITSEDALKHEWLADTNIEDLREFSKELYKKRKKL

c1ccc2oc(-c3cc4ccncc4cc3OC3CCNCC3)cc2c1
inactive: inhibition [2] 11% | inhibition [3] -3% | outcome [5] | outcome [6] | outcome [7] | outcome [8]
active: growth inhibition [1] 96% | growth inhibition [4] 100%

CCc1ccc(CN2CCC(CNC(=O)c3cc(-c4ccccc4F)cs3)C2)cc1 (stereo not given)
active: growth inhibition [4] 100%
inactive: growth inhibition [1] 3% | inhibition [2] 29% | inhibition [3] -2% | outcome [5] | outcome [6] | outcome [7] | outcome [8]

CCc1cc(N2CCN(c3ccccc3F)CC2)nc(SCc2ccc(C(=O)NC3CC3)o2)n1
active: growth inhibition [1] 94% | growth inhibition [4] 90%
inactive: inhibition [2] 9% | inhibition [3] 1% | outcome [5] | outcome [6] | outcome [7] | outcome [8]

Nc1nc(Nc2cccc(O)c2)nc2ccccc12
inactive: inhibition [2] 25% | inhibition [3] 4% | outcome [5] | outcome [6] | outcome [7] | outcome [8]
active: growth inhibition [1] 79% | growth inhibition [4] 96%

CCOCc1cnc(C)nc1CNC(=O)c1c(C)[nH]c2ccc(C)cc12
inactive: inhibition [2] 8% | inhibition [3] 3% | outcome [5] | outcome [6] | outcome [7] | outcome [8]
active: growth inhibition [1] 65% | growth inhibition [4] 84%

COc1ccc2c(OC)ccc(CNCCCCCCNCc3ccc(OC)c4ccc(OC)cc34)c2c1
active: growth inhibition [1] 98% | inhibition [2] 100% | growth inhibition [4] 102%
inactive: inhibition [3] -3% | outcome [5] | outcome [6] | outcome [7] | outcome [8]

COc1cc2nc(N3CCC(CNC(=O)c4ccc(-c5ccc(O)cc5)cc4)CC3)nc(N)c2cc1OC
inactive: inhibition [2] 34% | inhibition [3] -2% | outcome [5] | outcome [6] | outcome [7] | outcome [8]
active: growth inhibition [1] 78% | growth inhibition [4] 102%

CC(C)c1sc(N2CCN(C)CC2)nc1C(=O)Nc1cccc2c1CCCC2
inactive: inhibition [2] 3% | inhibition [3] -1% | outcome [5] | outcome [6] | outcome [7] | outcome [8]
active: growth inhibition [1] 50% | growth inhibition [4] 98%

COc1cc(CN2CCC(NC(=O)[C@H](Cc3ccccc3)NC(=O)Nc3ccc(Oc4ccccc4)cc3)C2)ccc1O (stereo not given in full)
inactive: growth inhibition [1] -2% | inhibition [2] 10% | inhibition [3] 6% | outcome [5] | outcome [6] | outcome [7] | outcome [8]
active: growth inhibition [4] 92%

Cc1cc(NCCCOc2ccc(Cl)cc2)nc(NCc2ccccc2)n1
inactive: growth inhibition [1] 20% | inhibition [2] 45% | inhibition [3] 0% | outcome [5] | outcome [6] | outcome [7] | outcome [8]
active: growth inhibition [4] 95%

CCOc1cc(C(=O)Nc2ccc3nc(N4CCCCC4)cc(C)c3c2)cc(OCC)c1OCC
inactive: growth inhibition [1] 2% | inhibition [2] 26% | inhibition [3] -6% | outcome [5] | outcome [6] | outcome [7] | outcome [8]
active: growth inhibition [4] 100%

CCOc1cc(C(=O)Nc2ccc3nc(N(CC)CC)cc(C)c3c2)cc(OCC)c1OCC
inactive: growth inhibition [1] 9% | inhibition [2] 16% | inhibition [3] -2% | outcome [5] | outcome [6] | outcome [7] | outcome [8]
active: growth inhibition [4] 98%

Cn1c(NC(=O)c2ccc(CNC(=O)c3ccc(O)c(-c4ccc(Cl)c(Cl)c4)c3)cc2)nc2ccccc21
active: growth inhibition [1] 74% | growth inhibition [4] 94%
inactive: inhibition [2] 20% | inhibition [3] -1% | outcome [5] | outcome [6] | outcome [7] | outcome [8]

Nc1c(Cl)cc(C(O)CNCCCCCCOCCc2ccc(O)cc2)cc1Cl (stereo not given)
active: growth inhibition [1] 97% | growth inhibition [4] 97%
inactive: inhibition [2] 13% | inhibition [3] -3% | outcome [5] | outcome [6] | outcome [7] | outcome [8]

N#CC(c1ccc(Cl)cc1)c1ccc2c(C(F)(F)F)cc(C(F)(F)F)nc2n1 (stereo not given)
active: growth inhibition [1] 54% | inhibition [2] 68% | growth inhibition [4] 97%
inactive: inhibition [3] 1% | outcome [5] | outcome [6] | outcome [7] | outcome [8]

Cc1cc(NC2CCCC2)nc(Nc2ccccc2)n1
active: growth inhibition [1] 75% | growth inhibition [4] 100%
inactive: inhibition [2] 26% | inhibition [3] 0% | outcome [5] | outcome [6] | outcome [7] | outcome [8]

COc1cccc(NC(=O)Nc2ccc(C)c(-c3ccc(C(=O)Nc4ccncc4)cc3)c2)c1
inactive: inhibition [2] 45% | inhibition [3] 1% | outcome [5] | outcome [6] | outcome [7] | outcome [8]
active: growth inhibition [1] 64% | growth inhibition [4] 99%

COc1cc(O)c2c(=O)c(OC)c(-c3cccc(Cl)c3OC3O[C@H](CO)[C@@H](O)[C@H](O)[C@H]3O)oc2c1OC (stereo not given in full)
inactive: growth inhibition [1] 6% | inhibition [2] 16% | inhibition [3] -2% | outcome [5] | outcome [6] | outcome [7] | outcome [8]
active: growth inhibition [4] 101%

Cc1ccc(C(c2nnnn2C2CCCC2)N(Cc2ccco2)Cc2ccccc2Cl)cc1 (stereo not given)
inactive: inhibition [2] 8% | inhibition [3] -2% | outcome [5] | outcome [6] | outcome [7] | outcome [8]
active: growth inhibition [1] 78% | growth inhibition [4] 85%

C[C@@H](N)C#Cc1cc2c(Nc3ccc(OCc4cccc(F)c4)c(Cl)c3)ncnc2s1
inactive: growth inhibition [1] 23% | inhibition [2] 17% | inhibition [3] -5% | outcome [5] | outcome [6] | outcome [7] | outcome [8]
active: growth inhibition [4] 89%

CC(=O)Nc1ccc(C(=O)Nc2cccc(-c3ccc(-c4nc5ccccc5[nH]4)s3)c2)cn1
inactive: inhibition [2] 9% | inhibition [3] 2% | outcome [5] | outcome [6] | outcome [7] | outcome [8]
active: growth inhibition [1] 91% | growth inhibition [4] 101%

CCN(CC)CCN(Cc1ccc(-c2ccc(C(F)(F)F)cc2)cc1)C(=O)Cn1c(CCc2ccc(F)c(F)c2F)nc(=O)c2cccnc21
inactive: growth inhibition [1] 20% | inhibition [2] 29% | inhibition [3] -3% | outcome [5] | outcome [6] | outcome [7] | outcome [8]
active: growth inhibition [4] 89%

CCCC(CNC(=O)c1cc2c(Cl)cc(Cl)cc2[nH]1)CNc1cc(=O)c2ccccc2[nH]1 (stereo not given)
inactive: inhibition [2] 9% | inhibition [3] -5% | outcome [5] | outcome [6] | outcome [7] | outcome [8]
active: growth inhibition [1] 94% | growth inhibition [4] 100%

COc1ccc2nc3cc(Cl)ccc3c(NCCCCN3CCNCC3)c2c1
active: growth inhibition [1] 75% | growth inhibition [4] 102%
inactive: inhibition [2] 29% | inhibition [3] -5% | outcome [5] | outcome [6] | outcome [7] | outcome [8]

COc1ccc2nccc(NN=Cc3cccnc3)c2c1
inactive: inhibition [2] -1% | inhibition [3] -6% | outcome [5] | outcome [6] | outcome [7] | outcome [8]
active: growth inhibition [1] 84% | growth inhibition [4] 100%

OC(CNC1CCCCC1)Cn1c2ccc(Br)cc2c2cc(Br)ccc21 (stereo not given)
active: growth inhibition [1] 100% | growth inhibition [4] 98%
inactive: inhibition [2] 10% | inhibition [3] 3% | outcome [5] | outcome [6] | outcome [7] | outcome [8]

CN1CCC(N(Cc2ccc(N3CCN(Cc4c[nH]c5ccc(Cl)cc45)CC3)nc2)C2CC2)CC1
inactive: inhibition [3] -2% | outcome [5] | outcome [6] | outcome [7] | outcome [8]
active: growth inhibition [1] 76% | inhibition [2] 96% | growth inhibition [4] 100%

CC(=O)N(C)c1cccc(CNc2cc(C)nc(Nc3ccc(C)cc3)n2)c1
active: growth inhibition [4] 97%
inactive: growth inhibition [1] 21% | inhibition [2] 8% | inhibition [3] -9% | outcome [5] | outcome [6] | outcome [7] | outcome [8]

Cc1cccc(NC(=O)c2ccc(C(=O)NC3CCN(CC4CCCCC4)C3)cc2)c1 (stereo not given)
active: growth inhibition [4] 88%
inactive: growth inhibition [1] 3% | inhibition [2] 17% | inhibition [3] -3% | outcome [5] | outcome [6] | outcome [7] | outcome [8]

Cc1ccc(NC(=O)Nc2ccc(Cl)c(C(F)(F)F)c2)cc1-c1ccc(C(=O)Nc2ccncc2)cc1
active: growth inhibition [1] 99% | inhibition [2] 77% | growth inhibition [4] 99%
inactive: inhibition [3] 3% | outcome [5] | outcome [6] | outcome [7] | outcome [8]

Oc1ccc(CCCNc2nc(NCc3cccc4ccccc34)nc(NC3CCNCC3)n2)cc1
inactive: growth inhibition [1] -3% | inhibition [2] 8% | inhibition [3] 1% | outcome [5] | outcome [6] | outcome [7] | outcome [8]
active: growth inhibition [4] 91%

CC(C)(C)c1cc(C(=O)N2CCN(c3ccc(C(F)(F)F)cn3)CC2)n(Cc2ccc(F)cc2)n1
active: growth inhibition [4] 88%
inactive: growth inhibition [1] 26% | inhibition [2] 4% | inhibition [3] -1% | outcome [5] | outcome [6] | outcome [7] | outcome [8]

Cc1ccc(C(=O)Nc2cccc([N+](=O)[O-])c2)cc1S(=O)(=O)N1CC(C)CC(C)C1 (stereo not given)
active: growth inhibition [4] 100%
inactive: growth inhibition [1] 42% | inhibition [2] 24% | inhibition [3] -1% | outcome [5] | outcome [6] | outcome [7] | outcome [8]

OC1CCCN(Cc2cccc(-c3ccc(-c4nc5ccc(F)cc5[nH]4)cc3)c2)C1 (stereo not given)
inactive: growth inhibition [1] 42% | inhibition [2] 16% | inhibition [3] -4% | outcome [5] | outcome [6] | outcome [7] | outcome [8]
active: growth inhibition [4] 101%

O=C(NCc1cccc(F)c1)Nc1ccc(-c2cccc(-c3nc4ccc(F)cc4[nH]3)c2)cc1
active: growth inhibition [4] 88%
inactive: growth inhibition [1] 2% | inhibition [2] 31% | inhibition [3] 7% | outcome [5] | outcome [6] | outcome [7] | outcome [8]

Cc1ccc2cc(NCCCCCCCCON3C(N)=NC(N)=NC34CCCCC4)ccc2n1
inactive: inhibition [2] 15% | inhibition [3] 3% | outcome [5] | outcome [6] | outcome [7] | outcome [8]
active: growth inhibition [1] 80% | growth inhibition [4] 92%

O=C(Cn1c(CCc2cccc(F)c2F)nc(=O)c2ccccc21)N(Cc1ccc(-c2ccc(C(F)(F)F)cc2)cc1)C1CCN(C2CCOCC2)CC1
inactive: inhibition [3] -2% | outcome [5] | outcome [6] | outcome [7] | outcome [8]
active: growth inhibition [1] 76% | inhibition [2] 97% | growth inhibition [4] 101%

O=C(Nc1ccc(Cl)cc1C(=O)Nc1ccncc1)c1ccc(Cl)cc1Cl
active: growth inhibition [1] 75% | growth inhibition [4] 99%
inactive: inhibition [2] 8% | inhibition [3] -5% | outcome [5] | outcome [6] | outcome [7] | outcome [8]

CCCNCc1ccc(-c2ccc(CN(CCOC)C(=O)CCc3ccc(OC)cc3)cc2)nc1
active: growth inhibition [4] 98%
inactive: growth inhibition [1] 29% | inhibition [2] 11% | inhibition [3] -1% | outcome [5] | outcome [6] | outcome [7] | outcome [8]

CC(C)CNC(=O)c1cncc(-c2ccc(CN3CCC(N4CCCC4)CC3)cc2)c1
inactive: growth inhibition [1] 42% | inhibition [2] 25% | inhibition [3] 2% | outcome [5] | outcome [6] | outcome [7] | outcome [8]
active: growth inhibition [4] 100%
